Most compounds without a hit are left out; they make up all but 4.2% or so of the library.
RecA splice inh: blocks M. tuberculosis RecA intein splicing | P9WHJ3 | cell-free RecA intein splicing, fluorescence | inhibition, % (no concentration beside the values) | 0.75% of 290,000 active; in the data active = inhibition above about 30%;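 also: 0% = vehicle wells and 100% = reference inhibitor control wells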
CCHF vOTU inh: blocks the CCHF virus ovarian tumor domain protease. CCHFV vOTU protease, Pep-AMC fluorescence. AID 651958. 0.55% of 370,000 active. inhibition, % at 11.5 µM; also: 0% = vehicle wells with enzyme and 100% = no enzyme wells
Mtb betalactam: beta-lactam sensitization of Mtb H37Rv. M. tuberculosis H37Rv growth with meropenem, percent inhibition. inhibition, % at 25 µM. 0.27% of 330,000 active. AID 434955; call rule not given here;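 also: growth measured after seven days incubation then overnight dye step; 0% = bacteria only wells and 100% = bacteria with antibiotic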
GDH-TPI counter: counter-screen for M. tuberculosis FBA inhibitors: GDH-TPI coupled enzymes; AID 588335; inhibition, % at 4.8 µM; 1.2% of 360,000 active; GDH-TPI coupled enzyme counterscreen, NADH absorbance;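 also: 0% = DMSO wells and 100% = wells lacking the enzyme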
Mtb FBA inh: inhibits M. tuberculosis FBA enzyme | P9WQA3 | purified M. tuberculosis FBA, fluorescence read-out | inhibition, % at 1 µM | 2.3% of 360,000 active | AID 588726; in the data active = inhibition above about 27%;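 also: 0% = vehicle and 100% = reference inhibitor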
Target sequence (P9WQA3 whole entry, looked up): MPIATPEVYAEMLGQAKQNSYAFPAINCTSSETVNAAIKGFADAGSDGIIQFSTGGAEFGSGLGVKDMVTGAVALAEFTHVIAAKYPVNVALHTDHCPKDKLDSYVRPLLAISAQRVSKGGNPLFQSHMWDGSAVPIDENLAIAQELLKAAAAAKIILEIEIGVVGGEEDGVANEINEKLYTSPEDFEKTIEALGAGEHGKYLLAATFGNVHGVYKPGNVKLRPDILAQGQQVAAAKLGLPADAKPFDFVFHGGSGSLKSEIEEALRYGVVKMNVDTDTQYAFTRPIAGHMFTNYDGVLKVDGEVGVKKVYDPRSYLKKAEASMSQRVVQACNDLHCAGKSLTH
Starred values were filed as active, the others as inactive. Rule as the data show it, unless noted: active = inhibition above about 30%; inactive = the rest.

Screening O=C(O)CCC(=O)Nc1ccc(-c2nnc(-c3ccco3)o2)cc1 returned RecA splice inh -1, CCHF vOTU inh -28, Mtb betalactam 1, GDH-TPI counter 17 and Mtb FBA inh 141*.
For COC(=O)[C@]12C[C@H](CC(=O)NCC3CCCCC3)C(=O)N(CCC3=CCCCC3)C1=C[C@H](C(C)C)O[C@@H]2C1CC1 the results were CCHF vOTU inh 5.
Screening Nc1nccnc1C(=O)OCC(=O)c1ccc[nH]1 returned RecA splice inh 2, CCHF vOTU inh -112, Mtb betalactam -6, GDH-TPI counter 12 and Mtb FBA inh 165*.
`COc1ccc(-c2cc(C(=O)NCCc3ccc(S(N)(=O)=O)cc3)c3ccccc3n2)cc1` gave RecA splice inh -1, CCHF vOTU inh -79, Mtb betalactam 6, GDH-TPI counter 13 and Mtb FBA inh 67*.
Screening Cc1ccsc1/C=N/NC(=O)c1nnn(-c2nonc2N)c1-c1ccc2c(c1)OCO2 returned RecA splice inh 1, CCHF vOTU inh 13, Mtb betalactam 8, GDH-TPI counter 32* and Mtb FBA inh -4.
Screening O=[N+]([O-])c1cc(-c2nnc(Nc3ccc(O)cc3)c3ccccc23)ccc1N1CCOCC1 returned RecA splice inh 32*, CCHF vOTU inh 8, Mtb betalactam 2, GDH-TPI counter 21 and Mtb FBA inh 1.
`COCCn1c(SCC(=O)Nc2ccccc2C(F)(F)F)nc2ccccc2c1=O` gave RecA splice inh 0, CCHF vOTU inh 0, Mtb betalactam 5, GDH-TPI counter 3 and Mtb FBA inh 1.
`CCN(/N=C/C=C/c1ccccc1)c1cc(=O)n(C)c(=O)[nH]1` gave RecA splice inh 2, CCHF vOTU inh 17, Mtb betalactam 7, GDH-TPI counter 70* and Mtb FBA inh -2.
`C/C(=N\NC(=O)c1cccc(S(=O)(=O)N2CCOCC2)c1)c1cc2ccccc2o1` gave RecA splice inh 0, CCHF vOTU inh -2, Mtb betalactam 7, GDH-TPI counter 52* and Mtb FBA inh -1.
`CN(C(=O)COC(=O)c1ccccc1NCc1ccco1)c1c(N)n(Cc2ccccc2)c(=O)[nH]c1=O` gave RecA splice inh -5, CCHF vOTU inh -83, Mtb betalactam -4, GDH-TPI counter 2 and Mtb FBA inh 115*.
`CC(=O)c1cccc(NC(=O)c2ccc([N+](=O)[O-])o2)c1` gave RecA splice inh -2, CCHF vOTU inh 0, Mtb betalactam 100, GDH-TPI counter 46* and Mtb FBA inh 0.
c1ccc(-c2cc3ncccc3cn2)cc1 was read as CCHF vOTU inh 0, Mtb betalactam -2, GDH-TPI counter 5 and Mtb FBA inh 9.
`CCN1CCN(c2cc(C)c3cc(NC(=O)CCC(=O)Nc4ccc(OC)c(OC)c4)ccc3n2)CC1` gave RecA splice inh -3, CCHF vOTU inh -6, Mtb betalactam 5, GDH-TPI counter 22 and Mtb FBA inh 18.
`Cn1ccc2c(-c3ccc(F)cc3)cc3c(c21)C1CCC3C1` (configuration not stated) gave CCHF vOTU inh 2 and Mtb FBA inh 9.
Screening O[C@H](COc1ccc(F)cc1)CN1CCC(C(O)(c2ccccc2)c2ccccc2)CC1 returned CCHF vOTU inh -4.
C=CCN1C(=O)[C@H](CC(=O)N2CCN(C(=O)C3CC3)CC2)[C@@]2(C(=O)OCC)CCCC=C12 was read as CCHF vOTU inh -3.
For CCn1c(C)nc2cc(C(=O)N/N=C/c3ccc(OC)c(O)c3)ccc21 the results were RecA splice inh -1, CCHF vOTU inh 17, Mtb betalactam 1, GDH-TPI counter 39* and Mtb FBA inh -1.
`CC(=O)c1ccc(N2CCN(C(=O)C3CCC3)CC2)cc1` gave RecA splice inh -2, CCHF vOTU inh 7, Mtb betalactam 11, GDH-TPI counter 45* and Mtb FBA inh 0.
CCc1nn(CC(=O)NCCN2CCOCC2)c(=O)c2cc3c(OC)cccc3n12 was read as RecA splice inh -1, CCHF vOTU inh -151, Mtb betalactam 0, GDH-TPI counter 14 and Mtb FBA inh active.
Screening Cc1ccc(-c2cc(C(=O)N3CCN(c4ccc(F)cc4)CC3)c3ccccc3n2)o1 returned RecA splice inh 2, CCHF vOTU inh -6, Mtb betalactam 89, GDH-TPI counter 21 and Mtb FBA inh 12.
Screening O=C(CSc1nnc(-c2ccccc2)n1-c1ccc(Cl)cc1)Nc1ccc2cn[nH]c2c1 returned CCHF vOTU inh 4.
Cc1ccc(NC(=O)Cn2nnc(-c3ccccc3F)n2)cc1C was read as CCHF vOTU inh -1.
`Cc1cccn2c(=O)c3cc(C#N)c(=N)n(CCN4CCOCC4)c3nc12` gave RecA splice inh -127, GDH-TPI counter 0 and Mtb FBA inh 53*.
`COc1ccc([C@@H]2CC=C(C(=O)O)[C@H](c3ccc(Br)cc3)N2S(=O)(=O)c2ccccc2C)cc1` gave CCHF vOTU inh 28, Mtb betalactam 1, GDH-TPI counter -4 and Mtb FBA inh -2.
`CC(C)c1ccc(OC[C@@H](O)CN2CCC(C(O)(c3ccccc3)c3ccccc3)CC2)cc1` gave CCHF vOTU inh 20.
COc1ccc2c(c1OC)c(=O)n1c3ccc(OC(C)C(=O)NCCCN4CCOCC4)cc3c3ccnc2c31 (configuration not stated) was read as RecA splice inh -238, Mtb betalactam -6, GDH-TPI counter 3 and Mtb FBA inh 153*.
Screening COC(=O)[C@]1(CC(C)C)N[C@H](c2ccc(-c3ccc(F)cc3)cc2)[C@@H]2C(=O)N(C)C(=O)[C@@H]21 returned RecA splice inh 17, CCHF vOTU inh 3, Mtb betalactam 0, GDH-TPI counter 3 and Mtb FBA inh 2.
For Cc1cc(=O)oc2cc(OCc3cc4c(cc3Cl)OCO4)ccc12 the results were RecA splice inh 0, CCHF vOTU inh 3, Mtb betalactam 2, GDH-TPI counter 2 and Mtb FBA inh 1.
Screening CCOC(=O)c1cc2c(=O)n3ccccc3nc2n(CC2CCCO2)c1=NC(=O)/C=C/c1ccccc1 (configuration not stated) returned CCHF vOTU inh -241, Mtb betalactam 41, GDH-TPI counter 26 and Mtb FBA inh active.
Screening CS(=O)(=O)c1ccc(-c2sc3ccccc3c2C#CCCO)cc1 returned CCHF vOTU inh -11, Mtb betalactam 24, GDH-TPI counter 32* and Mtb FBA inh 17.
O=c1c2c3nc4ccccc4nc3n(CC3CCCO3)c2ncn1CCc1ccccc1 (configuration not stated) was read as RecA splice inh -4, CCHF vOTU inh 2, Mtb betalactam -11, GDH-TPI counter 7 and Mtb FBA inh 25.

Assay outcomes: PubChem BioAssay, several laboratories
